Data published in PubChem BioAssay (Tox21).
Several values for one entry are separate records, joined by “and”; a condition that tells them apart may be missing. Equal values may be shown once. Inconclusive results are not listed. A structure can be active in one record and inactive in another. Activity calls are given as the source filed them. Unless noted, the call rests on the fitted dose curve.

test system: not listed separately; experiment: qHTS assay to identify small molecule antagonists of the sonic hedgehog signaling (Shh) pathway (AID 1259369); conditions: NIH/3T3 Gli1-Luc reporter, Shh antagonist, luminescence 24 h; series mostly up to 92.4 µM; activity change, negative = inhibition: at the top concentration; further: nearly all actives have a fitted effect of over 45% in size; further: potency means the concentration at half of the fitted maximal effect
How it was run: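 Luminescence readout: firefly Luc under Gli1 response element in 3T3Gli1-Luc cells (NIH/3T3 clone). Antagonist mode, stimulation by conditioned medium; compound exposure 24hr at 37 C, 5% CO2.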
On the % scale 0 is the no-effect control and ±100 the full control effect.

For `c1cc2ccc3cccc4ccc(c1)c2c34`, which “activity change, negative = inhibition” value is on record?
The value was 37% (inactive).

For `BrCC(Br)C1CCC(Br)C(Br)C1` (stereo not drawn), which “activity change, negative = inhibition” value is on record?
Its value is -15.8% (inactive).

For `Oc1ccc(Cl)c(Cl)c1Cl`, which “activity change, negative = inhibition” value is on record?
Its value is -11.5% (inactive).

With `O=C(N[C@H](c1ccccc1)[C@@H]1CN2CCC1CC2)c1c(Cl)ccc(C(F)(F)F)c1Cl` as the compound, how does the Potency read?
Its Potency is 13.9 µM (active).

Which “activity change, negative = inhibition” value does the source give for `CCCCN=C=O` here?
Its value is -29.8% (inactive).

With `[CH3][Sn]([CH3])([Cl])[Cl]` as the compound, how does the Potency read?
The Potency was 2.43 µM (active).

With `CCOP(=O)(OCC)Oc1ccc([N+](=O)[O-])cc1` as the compound, how does the “activity change, negative = inhibition” value read?
The value was -10.9% (inactive).

For `CC(C)O.CC(C)O.OCCN(CCO)CCO.OCCN(CCO)CCO.[Ti]`, which “activity change, negative = inhibition” value is on record?
Its value is 0% (inactive).

For `CCOS(C)(=O)=O`, which “activity change, negative = inhibition” value is on record?
The value was 0% (inactive).

With `Nc1nc(N)nc(N)n1` as the compound, how does the “activity change, negative = inhibition” value read?
The value was 25.2% (inactive).

Which Potency does the source give for `CCCCN(N=O)C(=N)N[N+](=O)[O-]` here?
Its Potency is 27.9 µM (active).

For `Cc1ccc(-c2c(Cl)nc(C#N)n2S(=O)(=O)N(C)C)cc1`, which Potency is on record?
Its Potency is 7.69 µM (active).

With `Clc1cc(C(Cl)(Cl)Cl)cnc1Cl` as the compound, how does the “activity change, negative = inhibition” value read?
Its value is -21.1% (inactive).

For `CCCC(Cn1cncn1)c1ccc(Cl)cc1Cl` (stereo not drawn), which Potency is on record?
The Potency was 17.2 µM (active).

For `O=Cc1ccc(Cl)cc1Cl`, which “activity change, negative = inhibition” value is on record?
Its value is 6.39% (inactive).

With `CCCCc1c(C)nc(NCC)nc1OS(=O)(=O)N(C)C` as the compound, how does the Potency read?
The Potency was 61.1 µM (active).

Which Potency does the source give for `CCCCOC(=O)c1ccccc1C(=O)OCc1ccccc1` here?
Its Potency is “inactive and 19.3 µM (active)”.

Which “activity change, negative = inhibition” value does the source give for `CC1C(=O)C[C@]2(C(C)C)C[C@H]12` (stereo partly drawn) here?
The value was 14.1% (inactive).

For `O=S(=O)(O)C(F)(F)C(F)(F)C(F)(F)C(F)(F)F`, which Potency is on record?
Its Potency is 57.8 µM (active).

With `CCOC(=O)CBr` as the compound, how does the “activity change, negative = inhibition” value read?
Its value is 6.72% (inactive).

For `CCn1cc[n+](C)c1`, which Potency is on record?
Its Potency is “inactive and 19.3 µM (active) and 38.8 µM (active)”.

With `[O-][Cl+]O` as the compound, how does the “activity change, negative = inhibition” value read?
Its value is 4.61% (inactive).

With `O=C(O)c1ccccc1C(=O)Nc1cccc2ccccc12` as the compound, how does the “activity change, negative = inhibition” value read?
Its value is -12.1% (inactive).

With `CCCCCCCCOC(=O)c1ccc(C(=O)OCCCCCCCC)c(C(=O)OCCCCCCCC)c1` as the compound, how does the “activity change, negative = inhibition” value read?
The value was 0% (inactive).

For `C=COC(C)=O`, which “activity change, negative = inhibition” value is on record?
The value was 0% (inactive).

With `CC(C)(CCl)C(=O)Cl` as the compound, how does the Potency read?
Its Potency is 12.2 µM (active).

Which Potency does the source give for `CO/N=C(/C(=O)OC)c1ccccc1COc1ccccc1C` here?
The Potency was 4.33 µM (active).

For `O=Cc1ccc2c(c1)OCO2`, which “activity change, negative = inhibition” value is on record?
The value was 17.1% (inactive).

molecular target: Estrogen receptor beta (Homo sapiens) (UniProt Q92731); experiment: qHTS assay to identify small molecule agonists of the estrogen receptor beta (ER-beta) signaling pathway (AID 1259377; active means well fitted activation curve with a large enough effect in the signal ratio in the repeat runs, not every such curve was filed as active; the % refers to the signal ratio); conditions: ER-beta-UAS-bla HEK293T, beta-lactamase FRET ratio, 16 h; series mostly up to 92.4 µM; activation: at the top concentration
How it was run: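 Beta-lactamase reporter readout: fluorescence of LiveBLAzer B/G FRET substrate after 2 h at room temperature, following 16 h compound treatment of ER-beta-UAS-bla HEK293T cells at 37C in 2% charcoal-stripped FBS medium.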

Estrogen receptor beta (Homo sapiens), sequence (Q92731 whole entry, looked up): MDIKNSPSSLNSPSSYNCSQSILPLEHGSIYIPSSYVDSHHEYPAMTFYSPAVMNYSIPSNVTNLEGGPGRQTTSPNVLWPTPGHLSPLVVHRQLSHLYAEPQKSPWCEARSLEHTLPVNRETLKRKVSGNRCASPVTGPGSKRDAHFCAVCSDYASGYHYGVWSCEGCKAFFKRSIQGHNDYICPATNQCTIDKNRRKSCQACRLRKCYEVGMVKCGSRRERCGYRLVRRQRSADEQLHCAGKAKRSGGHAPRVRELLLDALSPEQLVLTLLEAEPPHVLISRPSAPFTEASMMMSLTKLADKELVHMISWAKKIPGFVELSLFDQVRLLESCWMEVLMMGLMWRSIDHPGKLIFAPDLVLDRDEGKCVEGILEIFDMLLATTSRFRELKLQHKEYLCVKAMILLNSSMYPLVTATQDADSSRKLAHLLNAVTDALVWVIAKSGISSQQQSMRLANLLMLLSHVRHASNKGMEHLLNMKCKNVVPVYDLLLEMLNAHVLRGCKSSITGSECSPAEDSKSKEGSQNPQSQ

With `Oc1ccc(Cl)c(Cl)c1Cl` as the compound, how does the “activation” value read?
The value was 10.5% (inactive).

Which “activation” value does the source give for `CCOC(=O)[C@]1(c2ccccc2)Oc2ccccc2[C@@H]1N` here?
Its value is -0.552% (inactive).

Which “activation” value does the source give for `O=C(N[C@H](c1ccccc1)[C@@H]1CN2CCC1CC2)c1c(Cl)ccc(C(F)(F)F)c1Cl` here?
Its value is -8.35% (inactive).

For `CCCCN=C=O`, which “activation” value is on record?
Its value is 1.3% (inactive).

For `CCOP(=O)(OCC)Oc1ccc([N+](=O)[O-])cc1`, which Potency is on record?
The Potency was “inactive”.

For `COc1nn(C(=O)NS(=O)(=O)c2ccccc2OC(F)(F)F)c(=O)n1C`, which “activation” value is on record?
The value was 0.382% (inactive).

Which “activation” value does the source give for `Nc1nc(N)nc(N)n1` here?
The value was 1.01% (inactive).

For `Clc1cc(C(Cl)(Cl)Cl)cnc1Cl`, which “activation” value is on record?
The value was 4.46% (inactive).

With `CCCC(Cn1cncn1)c1ccc(Cl)cc1Cl` (stereo not drawn) as the compound, how does the “activation” value read?
Its value is -3.34% (inactive).

For `CCCCc1c(C)nc(NCC)nc1OS(=O)(=O)N(C)C`, which “activation” value is on record?
The value was -4.65% (inactive).

With `CCCCOC(=O)c1ccccc1C(=O)OCc1ccccc1` as the compound, how does the Potency read?
The Potency was “inactive”.

For `CC1C(=O)C[C@]2(C(C)C)C[C@H]12` (stereo partly drawn), which “activation” value is on record?
Its value is 11.3% (inactive).

For `O=S(=O)(O)C(F)(F)C(F)(F)C(F)(F)C(F)(F)F`, which “activation” value is on record?
The value was 11% (inactive).

With `CCOC(=O)CBr` as the compound, how does the “activation” value read?
The value was 0.88% (inactive).

Which “activation” value does the source give for `[O-][Cl+]O` here?
The value was -3.45% (inactive).

For `O=C(O)c1ccccc1C(=O)Nc1cccc2ccccc12`, which “activation” value is on record?
Its value is -0.66% (inactive).

With `CCCCCCCCOC(=O)c1ccc(C(=O)OCCCCCCCC)c(C(=O)OCCCCCCCC)c1` as the compound, how does the “activation” value read?
Its value is -1.54% (inactive).

With `CN1C[C@H](CNC(=O)OCc2ccccc2)C[C@@H]2c3cccc4c3c(cn4C)C[C@H]21` as the compound, how does the “activation” value read?
Its value is -0.616% [at 42.5 µM] (inactive).

Which “activation” value does the source give for `CC(C)(CCl)C(=O)Cl` here?
Its value is -1.67% (inactive).

For `O=Cc1ccc2c(c1)OCO2`, which “activation” value is on record?
Its value is -0.0876% (inactive).
